Data on 25 molecules can be found in ChEMBL document CHEMBL4296182, “CO-ADD screening of NIH NCI Diversity Set V”.

The Inhibition is the drop in the measured response relative to a control, in per cent.

One assay has as its system Staphylococcus aureus. The assay can be described thus: Antibacterial activity against Staphylococcus aureus MRSA ATCC 43300 (CO-ADD:GP_020); MIC in CAMBH media using NBS plates, by Resazurin F(560/590). Type of assay: functional. The conditions noted are these: Concentration 20 uM, ASSAY_TEST Inhibition of Bacterial Growth, detection method Resazurin, Fluorescence (ex560/em590), MEDIA CAMHB, plate type 384well, CORNING #3640, time 18 hr.

In another assay the test system is Acinetobacter baumannii. The assay can be described thus: Antibacterial activity against Acinetobacter baumannii ATCC 19606 (CO-ADD:GN_034); MIC in CAMBH media using NBS plates, by Resazurin F(560/590). Type of assay: functional. Particulars: Concentration 20 uM, ASSAY_TEST Inhibition of Bacterial Growth, detection method Resazurin, Fluorescence (ex560/em590), MEDIA CAMHB, plate type 384well, CORNING #3640, time 18 hr. In general terms: Alamar Blue is a resazurin reagent that responds to reducing activity.

A further assay deals with Escherichia coli. Nature of the assay: Antibacterial activity against Escherichia coli ATCC 25922 (CO-ADD:GN_001); MIC in CAMBH media using NBS plates, by Resazurin F(560/590). The assay is classed as functional. The conditions noted are these: Concentration 20 uM, ASSAY_TEST Inhibition of Bacterial Growth, detection method Resazurin, Fluorescence (ex560/em590), MEDIA CAMHB, plate type 384well, CORNING #3640, time 18 hr.

A further assay has as its system Klebsiella pneumoniae. The conditions noted are these: Concentration 20 uM; ASSAY_TEST Inhibition of Bacterial Growth; detection method Absorption (OD600); MEDIA CAMHB; plate type 384well; NBS; CORNING #3640; time 18 hr.
The test system of the next assay is Candida albicans. The conditions noted are these: 20 µM.
A further assay relates to Cryptococcus neoformans. Particulars: Concentration 20 uM; ASSAY_TEST Inhibition of Fungal Growth; detection method Resazurin; Absorption (OD600-OD570); plate type 384well; NBS; CORNING #3640.

For part of these data: Measured potencies and affinities stand elsewhere.

Consider `COc1ccc(Nc2cc(C)nc(N)n2)cc1`, for which the Inhibition with Staphylococcus aureus was -7.83%; in the assay with Acinetobacter baumannii, -5.29%; in the assay on Escherichia coli, -4.32%; with Klebsiella pneumoniae it was 2.7%; in the assay with Candida albicans, 1.31%; with Cryptococcus neoformans it was -3.23%.

For the molecule `CC(C)(C)c1ccc(C(=O)Nc2ccc(S(N)(=O)=O)cc2)cc1`, the Inhibition was 29.14% with Staphylococcus aureus; 5.57% with Acinetobacter baumannii; 7.06% in the assay on Escherichia coli; 7.59% with Klebsiella pneumoniae; 2.9% in the assay on Candida albicans; -15.62% in the assay on Cryptococcus neoformans.

Consider `Cc1cc(O)c2c(C)ccc(C)c2n1`, for which the Inhibition was 0.21% with Staphylococcus aureus; 1.08% in the assay on Acinetobacter baumannii; 3.82% with Escherichia coli; 5.25% in the assay on Klebsiella pneumoniae; 0.13% in the assay with Candida albicans; -9.44% in the assay with Cryptococcus neoformans.

`CN1C(=C=Cc2cc(I)c(O)c(I)c2)C(C)(C)c2ccccc21`: the Inhibition with Staphylococcus aureus worked out at 20.66%; in the assay with Acinetobacter baumannii, 1.84%; with Escherichia coli, 10.92%; in the assay with Klebsiella pneumoniae, 7.2%; in the assay with Candida albicans, 6.34%; in the assay on Cryptococcus neoformans, 5.51%.

Regarding `c1ccc(CSc2nc3c[nH]cnc-3n2)cc1`, the Inhibition with Staphylococcus aureus is 8.72%; in the assay on Acinetobacter baumannii it was -4.41%; in the assay with Escherichia coli it was 6.08%; in the assay on Klebsiella pneumoniae it was 8.84%; in the assay with Candida albicans, 0.41%; in the assay with Cryptococcus neoformans, 13.03%.

Regarding `CN1CCC(n2[nH]c(-c3ccccc3)c(Cc3ccccc3)c2=O)CC1` [BENZPIPERYLON], the Inhibition in the assay with Staphylococcus aureus is 11.83%; in the assay on Acinetobacter baumannii it was -21.66%; in the assay with Escherichia coli, 9.93%; in the assay on Klebsiella pneumoniae, 7.59%; in the assay on Candida albicans, -2.02%; in the assay with Cryptococcus neoformans, -11.9%.

Turning to `CC(C)n1cnc2c(S)ncnc21`, the Inhibition in the assay with Staphylococcus aureus was 14.01%; in the assay on Acinetobacter baumannii, -16.92%; in the assay with Escherichia coli it was 12.98%; with Klebsiella pneumoniae, 11.21%; in the assay on Candida albicans it was 2.47%; in the assay on Cryptococcus neoformans it was -6.64%.

Consider `N#CC1=CC2CN(Cc3ccccc3)C1C1C(=O)N(c3ccccc3)C(=O)C21` (stereo not given), for which the Inhibition was -0.51% in the assay on Staphylococcus aureus; 3.07% with Acinetobacter baumannii; -13.61% in the assay on Escherichia coli; 5.72% in the assay with Klebsiella pneumoniae; 9.06% in the assay with Candida albicans; 18.01% in the assay on Cryptococcus neoformans.

Take `CCOC(=O)c1nnsc1-c1ccc(-c2snnc2C(=O)OCC)cc1`: the Inhibition in the assay on Staphylococcus aureus is 4.36%; in the assay with Acinetobacter baumannii, 3.04%; in the assay on Escherichia coli, -11.2%; with Klebsiella pneumoniae it was 29.27%; with Candida albicans it was 6.68%; in the assay on Cryptococcus neoformans, -3.34%.

Regarding `Clc1ccc(Nc2nnc(-c3ccc4c(c3)OCO4)o2)cc1`, the Inhibition with Staphylococcus aureus is -8.18%; in the assay with Acinetobacter baumannii, 6.42%; in the assay with Escherichia coli it was 9.52%; with Klebsiella pneumoniae, 10.29%; in the assay on Candida albicans, 4.12%; in the assay with Cryptococcus neoformans it was 44.25%.

In the case of `NC(=O)NC1NC(=O)NC1=O` (stereo not given) [ALLANTOIN], the Inhibition was 12.16% with Staphylococcus aureus; -7.41% in the assay on Acinetobacter baumannii; 9.38% in the assay with Escherichia coli; 18.45% in the assay on Klebsiella pneumoniae; 2.26% in the assay on Candida albicans; -7.8% in the assay with Cryptococcus neoformans.

As to `COc1c(O)ccc2c1CN1CCc3cc4c(cc3C1C2)OCO4` (stereo not given), the Inhibition with Staphylococcus aureus was 12.64%; in the assay with Acinetobacter baumannii, 10.47%; in the assay with Escherichia coli, 3.09%; in the assay with Klebsiella pneumoniae, 10.21%; in the assay on Candida albicans, -2.64%; in the assay on Cryptococcus neoformans, -12.68%.

With `Nn1c(Cc2ccccc2)nnc1Cc1ccccc1`, the Inhibition in the assay with Staphylococcus aureus is 7.31%; in the assay on Acinetobacter baumannii it was 16.12%; in the assay with Escherichia coli it was -0.96%; in the assay with Klebsiella pneumoniae, 11.84%; in the assay on Candida albicans it was 2.51%; in the assay on Cryptococcus neoformans, -5.12%.

Regarding `Cc1cc2nc3ccc(N(C)C)cc3[s+]c2cc1N.[Cl-]` [TOLONIUM CHLORIDE], the Inhibition with Staphylococcus aureus was -5.05%; in the assay on Acinetobacter baumannii, -12.21%; in the assay on Escherichia coli, 2.47%; with Klebsiella pneumoniae it was 19.75%; in the assay with Candida albicans, 1.87%; in the assay with Cryptococcus neoformans, -7.34%.

`CC(C)(C(N)=O)c1ccccc1`: the Inhibition is 17.59% in the assay with Staphylococcus aureus; -10.23% in the assay with Acinetobacter baumannii; 13.36% in the assay with Escherichia coli; 17.26% in the assay on Klebsiella pneumoniae; -1.04% with Candida albicans; -2.3% in the assay on Cryptococcus neoformans.

With `Cl.Nc1ncnc2c(C3OC(CO)C(O)C3O)c[nH]c12` (stereo not given), the Inhibition is 3.2% in the assay with Staphylococcus aureus; 11.32% with Acinetobacter baumannii; -11.86% in the assay on Escherichia coli; 9.96% in the assay with Klebsiella pneumoniae; 2.09% in the assay with Candida albicans; -0.14% in the assay on Cryptococcus neoformans.

Consider `CC1(C)OC2C(CO)OC(n3cnc4c(S)ncnc43)C2O1` (stereo not given), for which the Inhibition was 1.89% in the assay with Staphylococcus aureus; -15.97% with Acinetobacter baumannii; 11.94% with Escherichia coli; 6.21% in the assay on Klebsiella pneumoniae; 4.06% in the assay with Candida albicans; -14.25% in the assay with Cryptococcus neoformans.

As to `O=C(O)CCC1(c2ccccc2)NC(=O)NC1=O` (stereo not given), the Inhibition is 11.61% in the assay on Staphylococcus aureus; -12.39% with Acinetobacter baumannii; 7.41% in the assay on Escherichia coli; 2.37% with Klebsiella pneumoniae; -1.18% with Candida albicans; -9.46% in the assay with Cryptococcus neoformans.

With `COc1ccccc1C1OC2=Nc3cc([N+](=O)[O-])ccc3NC2=C1O` (stereo not given), the Inhibition is 8.5% with Staphylococcus aureus; -1.62% with Acinetobacter baumannii; 2.79% in the assay with Escherichia coli; 1.15% in the assay with Klebsiella pneumoniae; 0.19% in the assay on Candida albicans; -4.37% with Cryptococcus neoformans.

Regarding `Cc1c(O)ccc2c(O)c(NC(=O)c3ccc4c(c3)CCC(C)(C)O4)c(=O)oc12` [CYCLONOVOBIOCIC ACID], the Inhibition with Staphylococcus aureus is 10.86%; in the assay with Acinetobacter baumannii, 10.56%; with Escherichia coli, -1.41%; in the assay on Klebsiella pneumoniae, 4.57%; in the assay with Candida albicans, 4.26%; with Cryptococcus neoformans, -3.84%.

For the molecule `Nc1nc(S)c2ncn(C3CCCC3)c2n1`, the Inhibition in the assay with Staphylococcus aureus was 16.34%; in the assay on Acinetobacter baumannii it was -8.37%; in the assay on Escherichia coli, 6.43%; in the assay with Klebsiella pneumoniae, 18.77%; with Candida albicans it was -3.88%; with Cryptococcus neoformans, -14.08%.

On to `O=C(c1ccccc1)c1ccc(-c2ccc(O)cc2)cc1`, for which the Inhibition is -4.49% in the assay on Staphylococcus aureus; -14.62% with Acinetobacter baumannii; 8.24% with Escherichia coli; 15.69% in the assay with Klebsiella pneumoniae; 6.54% in the assay with Candida albicans; -10.56% in the assay with Cryptococcus neoformans.

On to `Cc1c(O)cnc2nn(-c3ccccc3)c(=N)n12`, for which the Inhibition was 11.23% with Staphylococcus aureus; 10.25% in the assay on Acinetobacter baumannii; 2.75% with Escherichia coli; 9.94% in the assay on Klebsiella pneumoniae; 3.98% with Candida albicans; -5.13% in the assay with Cryptococcus neoformans.

For `CC12CCC(C(NC(=S)NN)C1=O)C2(C)C` (stereo not given), the Inhibition with Staphylococcus aureus was 2.53%; in the assay with Acinetobacter baumannii, -10.15%; in the assay on Escherichia coli, 7.86%; with Klebsiella pneumoniae it was 9.19%; in the assay on Candida albicans it was 1.53%; with Cryptococcus neoformans, -9.53%.

Take `CCN(CC)CCNC(=O)C(Cl)=C1C(Cl)=C(Cl)C(Cl)=C1Cl`: the Inhibition in the assay with Staphylococcus aureus was 7.61%; in the assay on Acinetobacter baumannii, 6.92%; in the assay with Escherichia coli it was -4.74%; in the assay with Klebsiella pneumoniae, 29.33%; in the assay on Candida albicans it was 1.86%; with Cryptococcus neoformans, -2.01%.
